Compound activity as filed in PubChem BioAssay.
Sm TGR block: inhibitors of Schistosoma mansoni thioredoxin glutathione reductase; AID 485364; Potency, µM (top dose mostly 114 µM), most hits filed as inhibitors; purified TGR, DTNB reduction, TNB absorbance 405 nm; hit rate 3% among 360,000; note: nearly all actives have a fitted effect of over 60% in size
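TGR 20 nM + NADPH 100 uM (dispensed conc.), cpd preinc 15 min RT; start with NADPH (500 uM addition) then DTNB (15 mM addition). Kinetic TNB absorbance, 405 nm filter. Four-parameter Hill fit across titration.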
CHX counter: counter-screen hit for Shiga toxin inhibitors, cycloheximide; hit rate 12% among 300,000; max response, %; cell reporter, cycloheximide protein synthesis inhibition counterscreen; in the data active = max response mostly above about 13%, no sharp cut-off; inactive = mostly below about 14%; note: read at 38.3 µM for the half of the compounds with a filed dose
Giardia FBPA inh: blocks Giardia fructose-bisphosphate aldolase activity; AID 2451; hit rate 0.71% among 290,000; Potency, µM (highest dose often 59.6 µM), most hits filed as inhibitors; purified Giardia FBPA; A8B2U2; note: nearly all actives have a fitted effect of over 55% in size
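Giardia FBPA (40 nM reagent) was preincubated 10 min at RT with compound (up to 57.5 uM final), then substrate plus GAPDH/TPI/NAD/arsenate coupling system with diaphorase/resazurin was added; resorufin fluorescence (525/598 nm) was read after 20 min.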
Tb PYK inh: blocks Trypanosoma brucei pyruvate kinase. hit rate 0.12% among 410,000. Potency, µM (doses to about 76.8 µM), actives largely listed as inhibitors. TbPYK enzyme, Kinase-Glo Plus ATP luminescence, 45 min; note: nearly all actives have a fitted effect of over 50% in size
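T. brucei PYK with substrate was exposed to pin-transferred compounds across a concentration series, then started with 130 uM ADP (final). After 45 min at room temperature, Kinase-Glo Plus luminescence was read, normalized and curve-fitted.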
LmPK inhibitor: LmPK (Leishmania mexicana) enzyme inhibition | purified LmPK, Kinase-Glo ATP luminescence, 1 h | Potency, µM (series often up to 57.5 µM), hits mostly inhibitors | hit rate 0.37% among 290,000 | Q27686
Target sequence (Q27686 whole entry, looked up): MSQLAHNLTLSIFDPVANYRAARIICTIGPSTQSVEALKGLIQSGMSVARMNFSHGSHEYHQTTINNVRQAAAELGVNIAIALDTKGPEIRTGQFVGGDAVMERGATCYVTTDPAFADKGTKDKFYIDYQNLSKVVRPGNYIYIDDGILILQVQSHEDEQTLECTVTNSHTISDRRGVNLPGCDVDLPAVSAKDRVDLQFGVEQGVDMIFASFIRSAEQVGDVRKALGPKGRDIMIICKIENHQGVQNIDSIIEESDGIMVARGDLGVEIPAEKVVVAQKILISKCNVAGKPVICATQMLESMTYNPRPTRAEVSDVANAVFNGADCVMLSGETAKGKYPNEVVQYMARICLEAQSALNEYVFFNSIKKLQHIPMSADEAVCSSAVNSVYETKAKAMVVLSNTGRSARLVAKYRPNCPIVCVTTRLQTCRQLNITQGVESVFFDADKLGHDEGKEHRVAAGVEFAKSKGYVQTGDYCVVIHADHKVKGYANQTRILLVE
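qHTS format; LmPK 0.1 nM; substrates PEP 0.5 mM and ADP 0.1 mM. One-hour room-temperature incubation, then coupled luciferase luminescence; 0.5 nM enzyme wells mark activation.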
Shiga toxin inh: Shiga toxin inhibition; inhibition, % at 38.7 µM; Vero cells, Shiga toxin protein synthesis inhibition reporter; hit rate 9.2% among 290,000; AID 2315; in the data active = inhibition mostly above about 28%, no sharp cut-off; inactive = mostly below about 43%
A number is an active result; - = inactive; ? = inconclusive; . = no result given; + = active, no number. The full list was thinned out, with hits kept by preference. Unless noted, calls come from the whole dose curve; as a rule, active = well fitted curve in the direction sought with a large enough effect; inconclusive = small, poorly fitted or top-dose-only effect, or another doubt; inactive = no such curve, though single readings can be large; an effect the other way counts as inactive or inconclusive.

SMILES	Sm TGR block	CHX counter	Giardia FBPA inh	Tb PYK inh	LmPK inhibitor	Shiga toxin inh
CCOc1ccccc1NC(=O)CCc1c(C)nn(-c2ccc(N3CCCCC3)nn2)c1C	-	-	-	-	-	-
CN(C)c1ccc(C(=O)OCC(=O)c2cccs2)cc1	-	45.0	-	-	-	70.6
Cc1ccc(NC(=O)c2cccc(S(=O)(=O)N3CCN(C)CC3)c2)cc1F	-	-	-	-	-	-
COC(=O)[C@H](C)N(Cc1ccc(Cl)c(Cl)c1)S(=O)(=O)CCN1CCN(c2ccccc2)CC1	.	.	.	-	.	.
CN1CCN(c2ncnc3ccc(-c4ccccc4Cl)cc23)CC1	.	.	-	.	.	.
O=C(O)c1ccnc(SCC(=O)c2ccccc2)c1	-	-	-	-	-	-
Cc1c(-c2ccccc2)c(=O)oc2c(CN3CCCC3)c(O)ccc12	-	.	.	-	.	.
CCN(C(=O)C(C)N1C(=O)/C(=C/c2ccco2)SC1=S)C1CCS(=O)(=O)C1 (stereo not drawn)	39.8µM	-	?	?	-	-
COc1ccc(CN2CCCCCC2)cc1OC	.	.	.	-	.	.
COc1ccc(/C=C/C(=O)CC(O)(c2ccccc2)C(F)(F)F)cc1 (stereo not drawn)	-	-	-	-	-	-
Cc1ccc(-c2nc(-c3ccncc3)no2)cc1Cl	-	27.8	-	-	-	61.1
CCOc1ccc(CNC(=O)CS(=O)(=O)c2cccc3nsnc23)cc1	-	.	.	-	.	.
COc1cc(-c2noc(-c3ccc(N4CCOCC4)c([N+](=O)[O-])c3)n2)cc(OC)c1OC	-	.	.	-	.	.
COc1ccc2c3c1OC1C(O)C=CC4[C@@H](C2)NCC[C@]314 (stereo partly drawn)	.	.	.	-	.	.
COc1ccc(C(=O)CC(Nc2ccc([N+](=O)[O-])cc2)c2ccc(Cl)cc2)cc1 (stereo not drawn)	-	10.0	-	-	-	-
NC(=S)N=Nc1c(O)[nH]c2ccccc12	-	-	-	-	-	-
O=c1ccc(S(=O)(=O)N2CCCC2)cn1Cc1ccc(F)cc1	-	.	.	-	.	.
O=C(c1cc(-c2ccncc2)nc2ccc(Cl)cc12)N1CCN(C(=O)C2CCCO2)CC1 (stereo not drawn)	-	-	-	-	-	-
COc1cccc(C2C(C(=O)Nc3ccccc3OC)=C(C)Nc3nc(-c4ccco4)nn32)c1 (stereo not drawn)	-	.	.	-	.	.
Cc1ccc(C(C(=O)NC(C)(C)C)N(CCCN2CCOCC2)C(=O)c2ccc(-c3ccccc3)[nH]2)o1 (stereo not drawn)	-	-	-	-	-	-
COc1ccc(/C=C(\C#N)C(=O)OCC(=O)Nc2ccc(-c3nc4ccc(C)cc4s3)cc2)cc1	.	27.9	-	-	-	122.9
Cc1ccc2nc(NC(=O)C3CCN(c4ncnc5sc(C)c(C)c45)CC3)sc2c1	-	18.2	.	-	-	-
CN1C(=O)/C(=C/C=C2\SCCN2C)SC1=S	-	58	-	.	-	82
COC(=O)c1cccc(NC(=O)c2cnoc2C)c1	-	28	-	-	-	52
Cc1ccc(C(=O)/C=C/Nc2cccc(O)c2)cc1	-	9.7	-	-	?	-
SMILES	Sm TGR block	CHX counter	Giardia FBPA inh	Tb PYK inh	LmPK inhibitor	Shiga toxin inh
Cc1[nH]c(=O)[nH]c(=O)c1NC(=O)c1ccccc1[N+](=O)[O-]	.	.	.	-	.	.
CC1(C)CC2(CC(c3ccccc3F)c3ccc(O)c(O)c3O2)NC(=S)N1 (stereo not drawn)	1.12µM	-	?	?	-	-
CC(=O)Nc1cccc(OCC(=O)NCCC2=CCCCC2)c1	-	23	-	-	-	29
O=C(c1ccc2c(c1)OCO2)N1CCN(c2cccc(C(F)(F)F)c2)CC1	-	-	-	-	-	-
COc1cccc(-c2nc(CS(=O)CC(=O)NCCCOC(C)C)c(C)o2)c1 (stereo not drawn)	25µM	-	-	-	-	-
O=C(c1ccccc1)N1CCN(c2ccc(N3CCOCC3)nn2)CC1	-	.	.	-	.	.
CC(=O)N1CCc2cc(C(=O)CN3CCN(c4ccccn4)CC3)ccc21	35.5µM	36.6	-	-	-	76.7
N#Cc1ccsc1NC(=O)COC(=O)c1ccc2ccccc2c1	-	54.1	-	-	-	+
O=C(COC(=O)COc1cccc(C(F)(F)F)c1)NC1CCCC1	-	.	.	-	.	.
O=C(CN1C(=O)S/C(=C\c2ccccc2F)C1=O)NC1C=CS(=O)(=O)C1 (stereo not drawn)	-	-	-	-	-	-
CN(C)c1cccc(C(=O)NCc2ccc(Cl)cc2)c1	-	27.4	-	-	-	71.4
COc1ccc(/C=C2\Cc3ccccc3C2=O)cc1OC	-	27.7	-	-	-	75.0
CO[C@]1(NC(=O)C2SC(=C(C(N)=O)C(=O)O)S2)C(=O)N2C(C(=O)O)=C(CSc3nnnn3C)CS[C@H]21 (stereo partly drawn)	.	.	-	-	.	.
O=C(Nc1cccc2cccnc12)c1cccc([N+](=O)[O-])c1	-	35.2	-	-	-	69.0
c1ccc2c(c1)SCc1c-2[nH]c2ccccc12	.	15.1	-	.	.	46.9
O=C1N=c2ccccc2=C1c1sc(Nc2cccc(O)c2)nc1O	-	44	-	-	-	48
COC(=O)c1cc2oc3ccccc3c2n1Cc1cc(C)ccc1C	-	.	.	-	.	.
O=C(NCC(=O)N1CCN(S(=O)(=O)c2ccccc2F)CC1)c1ccc2c(c1)OCO2	-	.	.	-	.	.
Cc1cccc(-c2noc(-c3ccccc3C(=O)NCC3CCCO3)n2)c1 (stereo not drawn)	-	63	-	-	-	143
CCOC(=O)CNC(=O)CN1C(=O)CC(c2ccco2)Sc2ccccc21 (stereo not drawn)	-	-	-	-	-	-
Cc1ccc(S(=O)(=O)C2(C(=O)Nc3ccc(Br)cc3)CC2)cc1	-	32	-	-	-	-
Cc1cc(OCC(=O)N(Cc2ccc(N(C)C)cc2)CC2CCCO2)ccc1Cl (stereo not drawn)	-	.	.	-	.	.
C/C(CC(=O)Nc1ccc(Cl)c(C(F)(F)F)c1)=N\NC(N)=S	?	19.7	-	-	-	-
COc1ccc(Cl)cc1NC(=O)CSc1nc2[nH]ncc2c(=O)[nH]1	.	.	.	-	.	.
Cc1ccc(Nc2ccc(-n3ccnc3)nn2)cc1C	-	22	-	-	-	-
SMILES	Sm TGR block	CHX counter	Giardia FBPA inh	Tb PYK inh	LmPK inhibitor	Shiga toxin inh
CC(=O)N1CCc2cc(S(=O)(=O)NC(CC(C)C)C(=O)NCCc3ccc(C)cc3)ccc21 (stereo not drawn)	-	.	.	-	.	.
Nn1cnnc1N/N=C/c1cc(Br)cc(Br)c1O	-	-	?	-	-	-
COc1ccccc1CNC(=O)C(=O)c1cn(CC(=O)N2CCCC2)c2ccccc12	-	19.6	.	-	-	62.0
Cc1ccc(C)c(NS(=O)(=O)c2ccc(-c3ccc(=O)[nH]n3)o2)c1	?	-	-	-	-	-
CC1(C)CC(=O)c2sc(NC(=O)CN3CCCCC3)nc2C1	-	-	-	-	-	-
COc1ccc(C(=O)/C=C/c2cc(C(=O)O)cc3c2OCOC3)c(O)c1	?	-	-	-	-	-
O=C(OCc1cnc(Cl)s1)c1ccccc1Cl	-	15.6	-	-	-	-
C(=C1/CCCC2=C1Nc1ncnn1C2c1ccccc1)/c1ccccc1 (stereo not drawn)	0.5µM	-	.	.	-	-
COc1cccc(/C=N/NC(=O)c2[nH]nc3c2CCc2ccccc2-3)c1	-	-	-	-	-	-
CC1CCCCN1C(=O)c1ccccc1OC1CCN(S(C)(=O)=O)CC1 (stereo not drawn)	-	-	-	-	-	-
CCc1nnc(NC(=O)c2ccc(OC)cc2)s1	-	28	-	-	-	93
